PubChem BioAssay (NCATS)
Results filed as inconclusive are left out. The source made the active and inactive calls. Unless noted, the call rests on the fitted dose curve; in most records, active means well fitted curve in the direction sought with a large enough effect; inconclusive means small, poorly fitted or top-dose-only effect, or another doubt; inactive means no such curve, though single readings can be large; an effect the other way counts as inactive or inconclusive.

Columns and labels:
[1] = Cell Viability - LYMP2-023 (AID 975);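 further: cellular ATP measured by luciferase luminescence as viability proxy; series mostly up to about 92 µM; nearly all actives have a fitted effect of over 55% in size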
Outline: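 LYMP2-023 human lymphoblastoid cells, 2500/well, preincubated 5 hr at 37 C, then compound-treated 24 hr at 37 C in complete medium. CellTiter-Glo luminescence (ATP) after 30 min at room temperature; AC50 from Hill-equation fits; tetraoctylammonium bromide positive control.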

[2] = Cell Viability - LYMP2-025 (AID 976); further: series mostly up to about 92 µM
Outline: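 Human lymphoblastoid LYMP2-025 cells, 2500/well, exposed 24 h at 37 C in complete medium in 1536-well qHTS. Viability as cellular ATP by CellTiter-Glo luminescence; AC50 from Hill fits of concentration-response data.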

[3] = Cell Viability - LYMP2-002 (AID 977);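 further: series mostly up to about 92 µM; compound exposure lasted 24 h at 37 °C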
Outline: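 Human lymphoblastoid LYMP2-002 cells, 2500 per well, exposed to compounds for 24 h at 37 C in complete medium; viability read as intracellular ATP by CellTiter-Glo luminescence, AC50 from Hill fits.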

[4] = Cell Viability - LYMP2-006 (AID 978); further: series mostly up to about 92 µM; nearly all actives have a fitted effect of over 60% in size
Outline: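 Concentration-dependent loss of intracellular ATP in a human lymphoblastoid line after 24 hr treatment at 37 C was measured by CellTiter-Glo luminescence, with AC50 values obtained from standard Hill-equation modelling.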

[5] = Cell Viability - LYMP2-007 (AID 979);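 further: cells exposed to compound for 24 h before reading; nearly all actives have a fitted effect of over 60% in size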
Outline: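 Human lymphoblastoid LYMP2-007 cells (2500/well) preincubated 5 h at 37 C, then treated 24 h at 37 C in complete medium. Viability by CellTiter-Glo ATP luminescence after 30 min at room temperature; AC50 from Hill fits.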

[6] = Cell Viability - LYMP2-008 (AID 980); further: nearly all actives have a fitted effect of over 60% in size
Outline: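 LYMP2-008 lymphoblastoid cells (2500/well) plated 5 h, then treated 24 h at 37 C in complete medium. Viability read as intracellular ATP by CellTiter-Glo luminescence after 30 min at room temperature; AC50 from Hill fits.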

[7] = Cell Viability - LYMP2-010 (AID 981); further: nearly all actives have a fitted effect of over 55% in size
Outline: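 Human lymphoblastoid LYMP2-010 cells (2500/well) treated 24 h at 37 C in complete medium; viability read as intracellular ATP by CellTiter-Glo luminescence. AC50 from Hill fits of concentration-response data; tetraoctylammonium bromide positive control.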

[8] = Cell Viability - LYMP2-012 (AID 982);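 further: cellular ATP by luciferase luminescence where a drop means cytotoxicity; cells exposed to compound for one day before reading; nearly all actives have a fitted effect of over 55% in size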
[9] = Cell Viability - LYMP2-014 (AID 983); further: series mostly up to about 92 µM; nearly all actives have a fitted effect of over 50% in size
Outline: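 LYMP2-014 human lymphoblastoid cells, 2500/well, treated 24 h at 37 C in complete medium; viability by CellTiter-Glo ATP luminescence after 30 min at room temperature. AC50 from Hill fits of qHTS concentration-response; tetraoctylammonium bromide positive control.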

[10] = Cell Viability - LYMP2-016 (AID 984); further: nearly all actives have a fitted effect of over 55% in size
Outline: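 Acute toxicity in a Coriell human lymphoblastoid line is scored as loss of intracellular ATP over 24 h of treatment in complete medium. CellTiter-Glo signal is fitted across concentrations with the Hill equation to give AC50.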

[11] = Cell Viability - LYMP2-018 (AID 985);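 further: compound exposure lasted 24 hr at 37 °C; nearly all actives have a fitted effect of over 50% in size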
Outline: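 Human lymphoblastoid LYMP2-018 cells, 2500/well, settled 5 hr at 37 C then exposed to compound 24 hr at 37 C; intracellular ATP measured by CellTiter-Glo luminescence. AC50 from Hill-equation concentration-response fits.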

[12] = Cell Viability - LYMP2-020 (AID 986)
Outline: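 Human lymphoblastoid LYMP2-020 cells (2500/well) preincubated 5 h at 37 C, then treated 24 h at 37 C. Viability measured as intracellular ATP by CellTiter-Glo luminescence after 30 min at room temperature; AC50 from Hill fits.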

[13] = Cell Viability - LYMP2-022 (AID 987); further: nearly all actives have a fitted effect of over 55% in size
Outline: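 LYMP2-022 lymphoblastoid cells (2500/well, complete medium) were treated with compounds for 24 hours at 37 C; intracellular ATP was then read by CellTiter-Glo luminescence after 30 min at room temperature. AC50 values were derived from Hill-equation fits.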

[14] = Cell Viability - LYMP2-024 (AID 988); further: nearly all actives have a fitted effect of over 60% in size
Outline: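 Human lymphoblastoid LYMP2-024 cells (2500/well) rested 5 hr, then treated with compound for 24 hr at 37 C in complete medium. Viability was measured as intracellular ATP by CellTiter-Glo luminescence. AC50 values came from Hill-equation fits.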

[15] = Cell Viability - LYMP2-026 (AID 989); further: nearly all actives have a fitted effect of over 50% in size
Outline: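 Human lymphoblastoid LYMP2-026 cells, 2500/well, exposed to compound 24 h at 37 C in complete medium. Viability as intracellular ATP by CellTiter-Glo luminescence; AC50 from Hill fits of qHTS concentration-response.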

[16] = Cell Viability - LYMP1-002 - Assay at 24 hr (AID 993)
Outline: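 Human lymphoblastoid LYMP1-002 cells (2500/well) treated 24 h at 37 °C; viability as intracellular ATP by CellTiter-Glo luminescence. Tetraoctylammonium bromide as positive control; AC50 from Hill-equation fits of qHTS concentration-response.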

[17] = Cell Viability - LYMP1-002 - Assay at 40 hr (AID 994); further: nearly all actives have a fitted effect of over 60% in size
Outline: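 LYMP1-002 human lymphoblastoid cells (2500/well, complete medium) were treated with compounds for 40 hr at 37 C. Intracellular ATP was measured by CellTiter-Glo luminescence, and AC50 values came from Hill-equation fits of concentration-response data; tetraoctylammonium bromide was the positive control.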

[18] = biological target: ATP-dependent 6-phosphofructokinase (Trypanosoma brucei brucei) (UniProt O15648); assay: qHTS Assay to Find Inhibitors of T. brucei phosphofructokinase: hit validation (AID 492961);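 further: luminescence reports ADP formed as PFK phosphorylates fructose-6-phosphate with ATP; series mostly up to about 51 µM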
Outline: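 Inhibition of parasite PFK is measured as reduced ADP formation, quantified via luciferase after ATP depletion. Assay used 0.1 mM ATP, 0.5 mM F6P, 1.25 nM enzyme, 45 min incubation.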

[19] = biological target: Ubiquitin carboxyl-terminal hydrolase 1 (Homo sapiens) (UniProt O94782); assay: Inhibitors of USP1/UAF1: Pilot qHTS (AID 504865);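 further: rhodamine fluorescence freed from ubiquitin-rhodamine substrate followed over time; top concentration of the series differs between compounds; nearly all actives have a fitted effect of over 35% in size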
Outline: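 Kinetic fluorescence assay: 1nM USP1/UAF1, 15 min compound preincubation, then 150nM Ub-Rho; 480/540 nm.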

[20] = biological target: Estrogen receptor (Homo sapiens) (UniProt P03372); assay: qHTS assay for small molecule antagonists of estrogen receptor alpha signaling (AID 588513; active means well fitted curve in the direction sought with a large enough effect in the signal ratio, with a control signal flat, not every such curve was filed as active; the % refers to the signal ratio)
Outline: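 Cells were plated at 5000/well and incubated 4 h at 37 C. Compounds were added as 1:2 dilution series, duplicates. 17-beta-estradiol (0.5nM final) was added for 18 h before CCF4 detection.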

[21] = biological target: Estrogen receptor (Homo sapiens) (UniProt P03372); assay: qHTS assay for small molecule agonists of estrogen receptor alpha signaling (AID 588514; calls by dose curve; further: nearly all actives have a fitted effect of over 70% in size)
Outline: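 ER-alpha-UAS-bla GripTite HEK293 cells, 5000/well in 2% charcoal/dextran-stripped FBS medium, treated with compound titrations 18 h at 37 C. CCF4 beta-lactamase read by fluorescence after 2 h RT; normalised to 20 nM 17-beta-estradiol (100%) and DMSO (0%), Hill fit for EC50 and efficacy.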

[22] = biological target: Bile acid receptor (Homo sapiens) (UniProt Q96RI1); assay: qHTS assay for small molecule antagonists of farnesoid X receptor signaling (AID 588526; calls by dose curve)
Outline: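 Antagonist mode: titrated compounds tested against chenodeoxycholic acid stimulation (normalized to 50 uM CDCA and DMSO) in GeneBLAzer HEK293T cells for 16 h. Beta-lactamase read by CCF4 fluorescence; IC50 from Hill fits.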

Measured: Potency

Sequence of Estrogen receptor (Homo sapiens) (P03372 whole entry, looked up): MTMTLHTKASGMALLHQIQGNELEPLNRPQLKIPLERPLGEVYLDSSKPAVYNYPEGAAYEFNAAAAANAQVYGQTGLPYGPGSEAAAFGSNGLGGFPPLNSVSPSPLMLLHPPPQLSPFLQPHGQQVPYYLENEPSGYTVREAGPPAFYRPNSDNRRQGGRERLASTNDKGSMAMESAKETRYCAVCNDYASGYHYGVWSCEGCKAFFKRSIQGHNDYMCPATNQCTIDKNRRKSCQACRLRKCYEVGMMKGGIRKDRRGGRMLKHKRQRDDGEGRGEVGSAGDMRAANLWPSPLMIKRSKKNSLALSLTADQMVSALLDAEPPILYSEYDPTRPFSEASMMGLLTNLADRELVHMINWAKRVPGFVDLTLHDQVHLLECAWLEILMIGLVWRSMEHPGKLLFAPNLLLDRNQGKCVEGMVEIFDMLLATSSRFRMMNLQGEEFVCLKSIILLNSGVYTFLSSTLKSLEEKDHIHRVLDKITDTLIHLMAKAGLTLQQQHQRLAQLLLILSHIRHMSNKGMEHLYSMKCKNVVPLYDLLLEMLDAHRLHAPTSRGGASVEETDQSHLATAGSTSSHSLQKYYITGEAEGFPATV
Sequence of Bile acid receptor (Homo sapiens) (Q96RI1 whole entry, looked up): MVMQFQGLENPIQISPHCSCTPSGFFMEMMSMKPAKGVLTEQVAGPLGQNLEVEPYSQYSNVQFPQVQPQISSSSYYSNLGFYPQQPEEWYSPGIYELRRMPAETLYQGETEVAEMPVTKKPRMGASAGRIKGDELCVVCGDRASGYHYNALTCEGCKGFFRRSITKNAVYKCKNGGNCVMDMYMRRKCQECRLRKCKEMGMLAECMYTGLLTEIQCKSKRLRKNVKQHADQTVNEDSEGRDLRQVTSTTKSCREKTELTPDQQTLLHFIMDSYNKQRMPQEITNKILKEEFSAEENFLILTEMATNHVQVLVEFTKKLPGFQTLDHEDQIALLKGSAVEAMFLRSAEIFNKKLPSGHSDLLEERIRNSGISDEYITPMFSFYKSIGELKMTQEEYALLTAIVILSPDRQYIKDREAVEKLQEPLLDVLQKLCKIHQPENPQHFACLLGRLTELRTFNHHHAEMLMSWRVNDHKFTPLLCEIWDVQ
Sequence of Ubiquitin carboxyl-terminal hydrolase 1 (Homo sapiens) (O94782 whole entry, looked up): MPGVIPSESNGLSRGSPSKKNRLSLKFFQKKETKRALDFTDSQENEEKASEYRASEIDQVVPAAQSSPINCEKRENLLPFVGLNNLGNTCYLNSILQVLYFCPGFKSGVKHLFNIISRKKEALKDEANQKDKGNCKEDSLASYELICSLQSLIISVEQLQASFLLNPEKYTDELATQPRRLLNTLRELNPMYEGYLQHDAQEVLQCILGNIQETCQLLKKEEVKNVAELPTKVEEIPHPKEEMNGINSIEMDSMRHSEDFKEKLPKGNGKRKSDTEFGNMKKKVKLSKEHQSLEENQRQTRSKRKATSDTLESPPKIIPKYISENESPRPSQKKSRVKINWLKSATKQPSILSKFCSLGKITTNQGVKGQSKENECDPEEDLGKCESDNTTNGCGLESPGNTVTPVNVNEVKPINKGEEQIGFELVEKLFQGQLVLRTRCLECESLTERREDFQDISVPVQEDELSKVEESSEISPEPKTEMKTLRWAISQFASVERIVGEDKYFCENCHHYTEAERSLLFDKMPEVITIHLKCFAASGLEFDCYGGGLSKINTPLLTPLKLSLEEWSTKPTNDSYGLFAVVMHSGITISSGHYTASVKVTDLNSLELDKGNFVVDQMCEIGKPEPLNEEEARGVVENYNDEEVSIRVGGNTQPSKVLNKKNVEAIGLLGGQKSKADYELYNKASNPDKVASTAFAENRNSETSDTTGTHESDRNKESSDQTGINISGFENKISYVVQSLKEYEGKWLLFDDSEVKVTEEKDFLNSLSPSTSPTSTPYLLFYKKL
Sequence of ATP-dependent 6-phosphofructokinase (Trypanosoma brucei brucei) (O15648 whole entry, looked up): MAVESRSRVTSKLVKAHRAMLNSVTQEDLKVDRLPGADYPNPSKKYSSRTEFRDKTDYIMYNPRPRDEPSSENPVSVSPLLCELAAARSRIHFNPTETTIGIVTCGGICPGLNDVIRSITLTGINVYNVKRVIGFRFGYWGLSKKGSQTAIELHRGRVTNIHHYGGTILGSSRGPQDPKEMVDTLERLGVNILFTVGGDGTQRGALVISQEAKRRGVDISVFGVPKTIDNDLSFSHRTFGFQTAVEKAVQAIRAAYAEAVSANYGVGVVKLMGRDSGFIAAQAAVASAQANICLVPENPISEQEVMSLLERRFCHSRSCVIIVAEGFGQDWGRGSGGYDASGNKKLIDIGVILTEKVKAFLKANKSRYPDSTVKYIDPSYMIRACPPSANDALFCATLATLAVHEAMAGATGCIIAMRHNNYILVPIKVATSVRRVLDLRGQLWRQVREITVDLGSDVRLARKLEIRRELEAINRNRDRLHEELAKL

C[C@@H]1[C@H](O)[C@@H](C)/C=C/C=C/C=C/C=C/C=C/C=C/C=C/[C@H](O[C@@H]2O[C@H](C)[C@@H](O)[C@H](N)[C@@H]2O)C[C@@H]2O[C@](O)(C[C@@H](O)C[C@@H](O)[C@H](O)CC[C@@H](O)C[C@@H](O)CC(=O)O[C@H]1C)C[C@H](O)[C@H]2C(=O)O
inactive: all assays above
